15 compounds from PubChem BioAssay (NCI) can be followed below.

Molecules are shown by their SMILES. About 83,000 compounds went through this panel and 20% of them were active in at least one assay; those are over-represented in the sample as a whole.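 Each cell line was grown in a 96-well plate and treated with one concentration of compound for 48 hours. Values below 10 were considered active.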 Values without a mark were called inactive. Calls of active or inactive are those of the source.

In this assay the test system is TK-10 renal. The assay is described as follows: NCI-60 one-dose screen, 48 h (100 = growth as untreated, 0 = no growth, -100 = all killed). The note with it: 10 µM unless noted.
In the case of `COc1ccccc1Cn1cc2c(c1)-c1oncc1CC2`, the growth was 65.6%. For `CC1=NN(c2cccc(Cl)c2)C(=O)/C1=C\c1cn(-c2nc(N3CCOCC3)nc(N3CCOCC3)n2)c2ccccc12` the value was 93.4%. For `NC(=O)c1c(Nc2ccccc2)nn2cc(-c3nc4ccccc4s3)c(N)nc12` the value was 124%.

Turning to `COc1cc(/C(=C2/O[C@@H]([C@H]3COC(C)(C)O3)[C@H]3OC(C)(C)O[C@@H]23)c2ccc3c(c2)OCO3)cc(OC)c1OC`, the growth was 70.7%. Turning to `O=C(N/N=C/c1coc2ccccc2c1=O)c1cc2oc(-c3ccccc3)cc2[nH]1`, the growth is 143%. Turning to `CCCCCCCCCC[N+](C)(C)C`, the growth was -25.1% (active). For `CCCCCCC(=O)C(C)C` the value was 101%; for `CCCC(=O)NNc1[nH]c(-c2ccc(OC)cc2)cc1C(=O)OCC`, -16.1% (active). As for `O=C1c2cc([N+](=O)[O-])ccc2-c2cc(Cl)c(NC(=O)C(F)(F)F)cc21`, the growth was 129%. For `N=C(c1ccccc1)N(Cc1ccccc1)Cc1ccccc1` the value was 106%.

As for `CSCc1ncc(-c2ccc(C(F)(F)F)cc2)c(NC2CCCCCC2)n1`, the growth is 97% [25 µM]. To `O=C(Nc1cccc(Cn2c(=O)[nH]c3ccc(Oc4ncccn4)cc3c2=O)c1)c1ccc(Cl)cc1` belongs 58.5%; to `CC[C@H](Nc1ncnc2nc[nH]c12)c1nc2cccc(NCc3ccc(C(=O)NO)o3)c2c(=O)n1-c1ccccc1`, 84.1%. To `CCCCCCCCCC[N+](C)(C)N` belongs 74.4%; to `C=C(C)C(C(=O)OCC)(C(=O)OCC)C(C)C`, 113%.
